Source: PubChem BioAssay
G9a block: qHTS Assay for Inhibitors of Histone Lysine Methyltransferase G9a | G9a H3K9 monomethylation, AlphaScreen, 2 h | Potency, µM (top dose mostly 102 µM), for the others: at the highest dose activity, negative = inhibition, most hits filed as inhibitors | 350,000 compounds, 8.8% hits | AID 504332, 2011; note: potency is the fitted concentration of half-maximal effect; % is set by controls: 0 for no effect and ±100 for the full control effect; nearly all actives have a fitted effect of over 75% in size
Target sequence (Q96KQ7 913-1193 limits assumed): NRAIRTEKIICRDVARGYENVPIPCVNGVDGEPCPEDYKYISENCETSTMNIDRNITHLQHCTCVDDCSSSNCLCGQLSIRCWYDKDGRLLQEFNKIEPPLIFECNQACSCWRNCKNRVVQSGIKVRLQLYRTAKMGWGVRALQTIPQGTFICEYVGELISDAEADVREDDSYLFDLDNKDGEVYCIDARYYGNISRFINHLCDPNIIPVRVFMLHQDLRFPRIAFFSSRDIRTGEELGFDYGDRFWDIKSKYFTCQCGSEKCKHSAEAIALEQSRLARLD
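Chemiluminescent proximity detection of H3K9 monomethylation, read after 10 min bead incubation in the dark. Reaction: 20 nM G9a, 500 nM biotin-H3K9 peptide, 20 uM SAM cofactor, 2 h, room temperature, following 15 min enzyme-compound preincubation.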
HP1b chromo inh: HTS for Inhibitors of HP1-beta Chromodomain Interactions with Methylated Histone Tails; AID 540317, 2011; AlphaScreen HP1-beta / biotin-H3K9me3 peptide binding; 390,000 compounds, 0.56% hits; Potency, µM (doses to about 114 µM), inactives show top-dose activity change, negative = inhibition, most hits filed as inhibitors; note: potency is the fitted concentration of half-maximal effect; nearly all actives have a fitted effect of over 70% in size
Target sequence (P83916 whole entry, looked up): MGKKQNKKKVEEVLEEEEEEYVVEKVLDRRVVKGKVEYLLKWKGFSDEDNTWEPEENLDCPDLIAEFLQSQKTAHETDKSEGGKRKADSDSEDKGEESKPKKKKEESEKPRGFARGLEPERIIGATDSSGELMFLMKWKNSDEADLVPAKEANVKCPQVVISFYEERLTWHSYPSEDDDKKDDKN
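AlphaScreen: HP1-beta (50 nM) preformed 30 min with biotin-H3(1-18)K9me3 peptide (50 nM) in PBS pH 7.4, 0.01% Tween-20. Compound added for 30 min at RT, then streptavidin donor/nickel chelate acceptor beads (10 ug/mL) for 30 min.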
BAZ2B block: qHTS Assay for Inhibitors of BAZ2B. Bromodomain adjacent to zinc finger domain protein 2B (Homo sapiens), Q9UIF8. 360,000 compounds, 4.4% hits. AlphaScreen BAZ2B-H3K14Ac peptide displacement. Potency, µM (highest dose often 114 µM), without a hit: at the highest dose activity change, negative = inhibition, most hits filed as inhibitors; note: potency is the fitted concentration of half-maximal effect; % is set by controls: 0 for no effect and ±100 for the full control effect; nearly all actives have a fitted effect of over 60% in size
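AlphaScreen luminescence quantifies BAZ2B engagement of H3K14Ac peptide; the protein and biotinylated peptide are both at 50 nM final, buffer PBS pH 7.4 with 0.01% Tween-20, all steps at room temperature.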
Six1-Eya2 blk: qHTS Assay for Inhibitors of the Six1/Eya2 Interaction | Homeobox protein SIX1 (Homo sapiens) + Protein phosphatase EYA2 (Homo sapiens), … | activity change, % (test concentration not listed) | AlphaScreen GST-Six1/His-Eya2 binding, biochemical; hits give low values | 360,000 compounds, 0.56% hits; in the data active = activity change below about -65%; inconclusive = mostly about -30% to -63%; note: % is set by controls: 0 for no effect and ±100 for the full control effect
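Compounds are tested against tagged Six1 and Eya2 proteins bridged by glutathione donor and nickel acceptor beads; after a one-hour incubation at 37 °C without light, AlphaScreen emission is recorded.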
CtBP-E1A inh: qHTS Assay for Inhibitors of the CtBP/E1A Interaction; CtBP / adenovirus E1A interaction (AlphaScreen); AlphaScreen GST-E1A/His-CtBP binding, 1536-well; hits give low values; activity change, % (concentration not given with the values); 340,000 compounds, 0.49% hits; in the data active = activity change below about -65%; inconclusive = mostly about -30% to -63%; note: % is set by controls: 0 for no effect and ±100 for the full control effect
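AlphaScreen with 125 nM GST-E1A and 125 nM His-CtBP (5X stocks) in Tris pH 8.0, 300 mM NaCl, BSA, Tween 20, TCEP. Compounds preincubated 2 h at 37 deg C, then glutathione donor/nickel acceptor beads added for 1 h at 37 deg C in dark.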
JMJD2A Tudor inh: qHTS Assay for Inhibitors of JMJD2A-Tudor Domain | Lysine-specific demethylase 4A (Homo sapiens), O75164 | AlphaScreen JMJD2A-Tudor / H3K4me3 peptide binding | Potency, µM (titrated, usually from 114 µM), for the others: at the top dose activity change, negative = inhibition, actives largely listed as inhibitors | 390,000 compounds, 4.4% hits | AID 504339, 2011; note: potency is the fitted concentration of half-maximal effect; % is set by controls: 0 for no effect and ±100 for the full control effect; nearly all actives have a fitted effect of over 50% in size
The depositor's hits bear a star; ? = inconclusive; nt = not tested or not shown; [ ] = dose if it differs, or a comment. This is a sample that favours compounds with a hit; in the whole collection about 10% have one here. Unless noted, calls come from the whole dose curve; as a rule, active = well fitted inhibition curve with a large enough effect; inconclusive = small, poorly fitted or top-dose-only effect; inactive = no such curve, though single readings can be large or run the other way.

SMILES	G9a block	HP1b chromo inh	BAZ2B block	Six1-Eya2 blk	CtBP-E1A inh	JMJD2A Tudor inh
O=C(O)c1ccccc1NCc1ccsc1	-26.4%	42.4%	-18.3%	9.8	3.2	-3.5%
COc1ccc(Oc2cc(Cl)nc(N)n2)cc1	50.1µM*	36.3%	-19.3%	5.0	10.9	-5.4%
CCOC(=O)N1CCN(Cc2nc3cc(NC(C)=O)ccc3n2C(C)C)CC1	-48.1%[59 µM]	33.9%	?	nt	nt	50.1µM*
O=c1[nH]cc(N2CCCCCC2)c(=O)[nH]1	50.1µM*	50.2%	0.7%	0.0	9.5	-1.3%
O=C(C#Cc1ccccc1)c1cccc([N+](=O)[O-])c1	3.55µM*	20.1%	?	-7.4	8.0	-13.6%
CCC1CCC(N2CCN(c3ccc(F)cc3)CC2)CC1 (stereo not given)	44.7µM*	16.3%	-37.9%	-16.8	-12.2	-13.1%
CC(=O)Nc1ccc(NC(=S)NC(=O)C2CCCC2)cc1	35.1%	33.5%	-20.6%	5.9	9.7	-18.5%
COc1ccc(NC(=S)NC2CCCCC2)c(OC)c1	50.1µM*	?	?	-12.1	0.0	-29.6%
CC1(C)SC(=S)N(/N=C/c2ccccc2O)C1N(O)C(=O)Nc1ccccc1 (stereo not given)	-42.3%	-11.8%	?	-22.0	?	?
Fc1cc(F)cc(Nc2nc(NC3CCCC3)nc(C3CO3)n2)c1 (stereo not given)	nt	nt	nt	nt	nt	-21.9%
O=C(Nc1ccc2c(c1)OCO2)C1CCCN(c2nc3ccccc3s2)C1 (stereo not given)	3.16µM*	-5.3%	-35.4%	-20.8	-21.0	-24.6%
O=C(Nc1ccc(S(=O)(=O)Nc2ncccn2)cc1)c1ccc(S(=O)(=O)N2CCCC2)cc1	?	28.2%	-8.6%	8.6	-15.8	-9.8%
O=C(O)C1Cc2ccccc2CN1C(=O)CCl (stereo not given)	8.91µM*	14.2%	nt	-7.5	2.3	?
NC(=O)CC[C@H](NC(=O)OCc1ccccc1)C(=O)OCc1ccc(Cl)cc1	-31.6%[59 µM]	19.4%	-27.9%	9.2	2.2	-18.9%
Cc1ccccc1C(=O)Nc1sc2c(c1C(=O)O)CCC2	50.1µM*	0.7%	?	-4.2	-4.7	-11.3%
NC(=O)c1c(NC(=O)c2cc(-c3ccc(F)cc3)on2)sc2c1CCCC2	1.78µM*	-23.2%	-12.9%	nt	nt	-31.1%
COc1cccc(CNc2nc3cc(-c4ccccc4)sc3c(=O)n2C)c1OC	nt	nt	nt	0.0	-16.6	nt
Cc1cc(C)n(/N=C\c2c(O)ccc3ccccc23)c(=O)c1C(N)=O	1.12µM*	18.9%	1.2%	-1.4	-1.5	89.1µM*
O=C(NCC(=O)N(CCc1ccccc1)C(C(=O)NC1CCCCC1)c1ccncc1)c1ccco1 (stereo not given)	39.8µM*	37.7%	5.6%	-0.5	-1.9	-8.6%
N#CCC(=O)Nc1sc2c(c1C(N)=O)CCCC2	29.5%[59 µM]	25.1%	-2.3%	-5.3	-6.0	-12.8%
Brc1ccc(OCCOCCN2CCOCC2)cc1	-39.7%[12.7 µM]	7.5%	-3.0%	2.0	3.6	-12.2%
CCOC(=O)C1(Cc2cccc(F)c2)CCN(C(=O)COC)CC1	5.7%	18.6%	2.4%	-2.0	nt	2.4%
COc1ccccc1-c1nc2ccccc2c(=O)n1O	35.5µM*	-12.8%	?	-14.9	-5.3	-22.4%
Nc1ccc(-c2ccc(N)c([N+](=O)[O-])c2)cc1[N+](=O)[O-]	70.8µM*	-2.0%	-2.6%	-10.0	nt	-24.5%
COc1ccc(OC)c(CN2CCN(Cc3cc(OC)c(OC)c(OC)c3)CC2)c1	-9.0%[0.501 µM]	?	79.4µM*	-8.3	8.1	22.4µM*
